Results filed as inconclusive are left out. Where a call stands in place of a potency, no number is given. Active and inactive are the calls of the source. Unless noted, calls follow the shape of the dose curve; as a rule, active = well fitted inhibition curve with a large enough effect; inconclusive = small, poorly fitted or top-dose-only effect; inactive = flat fitted curve, though single readings scatter.

Test system in one test: not listed separately
Nature of the test: qHTS profiling of the MIPE4 collection as inhibitors of Plasmodium falciparum (DD2) proliferation (Rep 2) (AID 743346; call rule not given here). The settings on record: P. falciparum Dd2 in erythrocytes, SYBR Green DNA, 72 h; at 28.5 µM. The method, boiled down: (§1)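 Erythrocytes infected with P. falciparum (0.3% parasitemia, 2.5% hematocrit) incubated with compounds 72 h at 37 C, 5% CO2. Lysis with saponin/Triton buffer containing SYBR Green I, overnight at room temperature in the dark; DNA fluorescence (485/535 nm) normalised to 0.29 uM artemisinin and DMSO.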
On the technique in general: In qHTS, concentration-response curves come from the screen itself.
In turn, `CC(C)(C)c1cc(O)c(CN)c(C(C)(C)C)c1` registered a parasite growth, % of control (lower = inhibition) of 19.6%.
For `O=C(Nc1ccc(-c2ccccc2)cc1)[C@H](Cc1ccc(O[S+](=O)([O-])c2cccc3cnccc23)cc1)N[S+](=O)([O-])c1cccc2cnccc12`, the parasite growth, % of control (lower = inhibition) was determined as 17.5%.
`CC(C)(C)OC(=O)N[C@@H](Cc1ccc(O[S+](=O)([O-])c2cccc3cnccc23)cc1)C(=O)N1CCN(Cc2ccccc2)CC1` returned a parasite growth, % of control (lower = inhibition) of 22.5%.
As for `CC(C)(C)OC(=O)N[C@@H](Cc1ccc(OS(=O)(=O)c2cccc3cnccc23)cc1)C(=O)N1CCCN(C(=O)OC(C)(C)C)CC1`, the parasite growth, % of control (lower = inhibition) came to 34.3%.
`O=C([C@H](Cc1ccc(O[S+](=O)([O-])c2cccc3cnccc23)cc1)N[S+](=O)([O-])c1cccc2cnccc12)N1CCN(Cc2ccccc2)CC1` showed a parasite growth, % of control (lower = inhibition) of 19.3%.

Test system in a further test: not listed separately
Nature of the test: qHTS profiling of the MIPE4 collection as inhibitors of Plasmodium falciparum (HB3) proliferation (AID 743347; call rule not given here). The settings on record: P. falciparum HB3 in erythrocytes, SYBR Green DNA, 72 h; at 28.5 µM. Put shortly: as §1
Consider `CC(C)(C)c1cc(O)c(CN)c(C(C)(C)C)c1`, for which the growth, % of control was found to be 4.33%.
In turn, `O=C(Nc1ccc(-c2ccccc2)cc1)[C@H](Cc1ccc(O[S+](=O)([O-])c2cccc3cnccc23)cc1)N[S+](=O)([O-])c1cccc2cnccc12` showed a growth, % of control of 6.38%.
In turn, `CC(C)(C)OC(=O)N[C@@H](Cc1ccc(O[S+](=O)([O-])c2cccc3cnccc23)cc1)C(=O)N1CCN(Cc2ccccc2)CC1` showed a growth, % of control of 10.3%.
Still for that read-out and setting: the value for `CC(C)(C)OC(=O)N[C@@H](Cc1ccc(OS(=O)(=O)c2cccc3cnccc23)cc1)C(=O)N1CCCN(C(=O)OC(C)(C)C)CC1` was 7.55%; that for `O=C([C@H](Cc1ccc(O[S+](=O)([O-])c2cccc3cnccc23)cc1)N[S+](=O)([O-])c1cccc2cnccc12)N1CCN(Cc2ccccc2)CC1` was 5.19%.

The target of another test is Calcium and integrin-binding protein 1 (Homo sapiens) (UniProt Q99828). The test can be described thus: Primary qHTS for Identification of Calcium Integrin Binding Protein 1 (CIB1) Competitor (AID 1508620). Also: top concentration of the series differs between compounds. The settings on record: CIB1-GST / FITC-alphaIIb peptide fluorescence polarization; series mostly up to 114 µM. Put shortly: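 Fluorescence polarization competition: GST-tagged CIB1 (1 uM final) preincubated with compound 15 min at room temperature, then FITC-labelled alphaIIb peptide (100 nM final) added. After 15 min at room temperature, polarization read at Ex 480/Em 540.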
Sequence of Calcium and integrin-binding protein 1 (Homo sapiens) (Q99828 whole entry, looked up): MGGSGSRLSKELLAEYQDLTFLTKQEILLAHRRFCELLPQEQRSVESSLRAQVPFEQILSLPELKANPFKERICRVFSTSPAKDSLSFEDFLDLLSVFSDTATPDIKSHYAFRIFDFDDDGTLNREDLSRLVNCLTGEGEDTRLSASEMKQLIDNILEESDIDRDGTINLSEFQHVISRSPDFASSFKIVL
As for `CC(C)(C)c1cc(O)c(CN)c(C(C)(C)C)c1`, the Potency result was “inactive”.
For the molecule `N[C@@H](Cc1ccc(O[S+](=O)([O-])c2cccc3cnccc23)cc1)C(=O)N1CCN(c2ccccc2)CC1`, the Potency result was “inactive”.
The same measure, in the same setting: the value for `CC(C)(C)OC(=O)N[C@@H](Cc1ccc(O[S+](=O)([O-])c2cccc3cnccc23)cc1)C(=O)N1CCN(c2ccccc2)CC1` was “inactive”; that for `O=C(Nc1ccc(-c2ccccc2)cc1)[C@H](Cc1ccc(O[S+](=O)([O-])c2cccc3cnccc23)cc1)N[S+](=O)([O-])c1cccc2cnccc12` was “inactive”; that for `COC(=O)[C@H](Cc1ccc(O[S+](=O)([O-])c2cccc3cnccc23)cc1)N(C)[S+](=O)([O-])c1ccc2cnccc2c1` was “inactive”.
Turning to `N[C@@H](Cc1ccc(O[S+](=O)([O-])c2cccc3cccnc23)cc1)C(=O)N1CCN(c2ccccc2)CC1`, the Potency result is “inactive”.
As to `O=C(Nc1nc(-c2ccccc2)cs1)c1ccccc1[N+](=O)[O-]`, the Potency result was “inactive”.
For `O=C([C@H](Cc1ccc(O[S+](=O)([O-])c2cccnc2)cc1)N[S+](=O)([O-])c1cccc2cnccc12)N1CCN(c2ccccc2)CC1`, the Potency result is “inactive”.
On to `O=C(Nc1nc(-c2ccccc2)cs1)c1ccccc1Cl`, for which the Potency entry was “inactive”.
Regarding `O=C([C@H](Cc1ccc(O[S+](=O)([O-])c2cccc3cccnc23)cc1)N[S+](=O)([O-])c1cccnc1)N1CCN(c2ccccc2)CC1`, the Potency entry is “inactive”.
`Cc1nc(NCc2ccccc2)c2nc(-c3ccccc3)n(CCN3CCOCC3)c2n1`: the Potency entry is “inactive”.
For the molecule `N[C@@H](Cc1ccc(OS(=O)(=O)c2cccnc2)cc1)C(=O)N1CCN(c2ccccc2)CC1`, the Potency entry was “inactive”.
`Cc1ccc(S(=O)(=O)Nc2cccnc2C(=O)Nc2nc(-c3ccccc3)cs2)cc1`: the Potency entry was “inactive”.
For `CC(C)(C)OC(=O)N[C@@H](Cc1ccc(O[S+](=O)([O-])c2cccc3cnccc23)cc1)C(=O)N1CCN(Cc2ccccc2)CC1`, the Potency entry is “inactive”.
With `Cc1ccc(S(=O)(=O)Nc2cccc(C(=O)Nc3nc(-c4ccc(Cl)cc4)cs3)c2)cc1`, the Potency result was “inactive”.
For the molecule `COc1ccc(OC)c(C(=O)Nc2nc(-c3ccccc3)cs2)c1`, the Potency entry is “inactive”.
With `Cc1nc(NC2CCCCC2)c2nc(-c3ccccc3)n(CC3CCN(C)CC3)c2n1`, the Potency entry was “inactive”.
As to `O=C([C@@H](Cc1ccc(O[S+](=O)([O-])c2cccnc2)cc1)N[S+](=O)([O-])c1cccc2cccnc12)N1CCN(c2ccccc2)CC1`, the Potency entry was “inactive”.
Regarding `Cc1ccc(S(=O)(=O)Nc2ccccc2C(=O)Nc2ccc(-c3ccccc3)nc2)cc1`, the Potency entry was “inactive”.
On the same count and under the same terms, the value for `CC(C)(C)OC(=O)N[C@@H](Cc1ccc(OS(=O)(=O)c2cccc3cnccc23)cc1)C(=O)N1CCCN(C(=O)OC(C)(C)C)CC1` was “inactive”.
For `CNC1CCC(N(Cc2ccc(OC)c(-c3ccc(C#N)cc3)c2)C(=O)c2sc3ccccc3c2Cl)CC1` (stereo not drawn), the Potency result was “inactive”.
In the case of `COc1ccc(C2=Nn3c(nnc3-c3ccccc3OC)SC2)cc1OC1CCCC1`, the Potency result was “inactive”.
With `O=C(NCCN1CCCC1)[C@H](Cc1ccc(OS(=O)(=O)c2cccc3cnccc23)cc1)NS(=O)(=O)c1cccc2cnccc12`, the Potency result is “inactive”.
For the molecule `Cc1ccc(S(=O)(=O)Nc2cc(Cl)cc(C(=O)Nc3nc(-c4ccccc4)cs3)c2)cc1`, the Potency result is “inactive”.
As to `O=C([C@H](Cc1ccc(O[S+](=O)([O-])c2cccc3cnccc23)cc1)N[S+](=O)([O-])c1cccc2cnccc12)N1CCN(Cc2ccccc2)CC1`, the Potency result was “inactive”.
`CN1CCN(C(=O)[C@H](Cc2ccc(O[S+](=O)([O-])c3cccc4cnccc34)cc2)N[S+](=O)([O-])c2cccc3cnccc23)CC1`: the Potency result is “inactive”.
Still for that read-out and setting: the value for `COc1ccc(-c2ccc3ncnc(NCc4cccs4)c3c2)cc1OC` was “inactive”.
The same measure, in the same setting: the value for `CC(C)(C)OC(=O)N[C@@H](Cc1ccc(O[S+](=O)([O-])c2cccnc2)cc1)C(=O)N1CCN(c2ccccc2)CC1` was “inactive”.
